Screens (PubChem BioAssay)
An excerpt weighted towards active compounds, which were near 3.5% of everything screened.
GPR151 ag: activates the human receptor GPR151 | AID 1508602 | PathHunter beta-arrestin GPR151 cells, luminescence | Q8TDV0 | activation, % at 11.2 µM | 650,000 tested, 1% active; in the data active = activation above about 4.9%;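 note: 0% = median of compound wells and 100% = cells with positive control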
FBW7 act: human FBW7 E3 ligase activation, primary screen; AID 1259310; normalized activity (activation), % at 26.1 µM; AlphaScreen FBW7–phospho-cyclin E peptide binding, activator screen; 650,000 tested, 0.13% active; in the data active = normalized activity above about 1.9%;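 note: purified mutant Fbw7 with reduced substrate affinity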
MITF primary: human MITF inhibition, primary screen; O75030; inhibition, % at 2.6 µM; 650,000 tested, 0.91% active; AlphaScreen MITF homodimerization, bead proximity signal; in the data active = inhibition above about 50%;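 note: 0% = vehicle wells with protein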
Target sequence (O75030 whole entry, looked up): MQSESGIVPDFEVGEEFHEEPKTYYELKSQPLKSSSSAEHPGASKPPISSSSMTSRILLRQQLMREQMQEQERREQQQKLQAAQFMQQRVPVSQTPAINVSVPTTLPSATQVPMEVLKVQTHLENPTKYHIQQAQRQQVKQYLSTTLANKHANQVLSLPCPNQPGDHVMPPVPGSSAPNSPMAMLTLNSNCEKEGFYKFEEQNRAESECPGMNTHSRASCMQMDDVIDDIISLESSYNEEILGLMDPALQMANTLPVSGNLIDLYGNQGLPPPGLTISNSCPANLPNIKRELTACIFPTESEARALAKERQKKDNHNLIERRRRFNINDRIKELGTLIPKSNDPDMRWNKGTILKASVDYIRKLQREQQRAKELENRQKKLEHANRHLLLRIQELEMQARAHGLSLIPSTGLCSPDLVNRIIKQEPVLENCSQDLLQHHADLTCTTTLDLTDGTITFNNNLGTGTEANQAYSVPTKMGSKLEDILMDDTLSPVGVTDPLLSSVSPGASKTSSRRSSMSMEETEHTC
TEAD-YAP inh: TEAD-YAP interaction inhibition; inhibition, % at 9.12 µM; AID 1259422; 640,000 tested, 1.4% active; HEK-TIYL cells, TEAD-Gal4/YAP UAS-luciferase luminescence; in the data active = inhibition above about 32%;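 note: 0% = median of test compound wells and 100% = reference inhibitor wells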
An asterisk follows results filed as active.

SMILES	GPR151 ag	FBW7 act	MITF primary	TEAD-YAP inh
CC(C)NC1CCCc2c1[nH]c1ccc([N+](=O)[O-])cc21 (stereo unspecified)	1	0	30	49*
O=C(Nc1ccc(S(=O)(=O)Nc2nccs2)cc1)C(Cl)Cl	1	0	4	3
CCCC1(C2CCN(C(=O)CCC(C)C)CC2)NC(=O)N(CCC2CCCN2C)C1=O (stereo unspecified)	0	0	17	3
COC(=O)c1ccc(/C=C(\C(=O)C(=O)O)c2ccc3ccccc3n2)cc1	-2	0	11	60*
CCOC(=O)c1[nH]c(C)c(C(=O)c2ccccc2)c1C	2	0	7	48*
O=C(NCc1nnc(SCc2ccccc2F)o1)c1ccc(F)cc1	1	0	3	61*
COc1cccc(C2=CC(c3cc(OC)c(OC)c(OC)c3)n3ncnc3N2)c1 (stereo unspecified)	0	0	10	68*
OC1(c2cccnc2)CCN(Cc2ccc3c(c2)CN(Cc2nccs2)CCO3)CC1	0	0	8	-1
CC1(Cc2cccc(C#N)c2)C(=O)Nc2ccc(-c3cccnc3)cc21 (stereo unspecified)	1	0	25	45*
CC1(Cc2cccc(C#N)c2)C(=O)Nc2ccc(F)cc21 (stereo unspecified)	5	0	-4	2
COCCCNCCCOc1c(Cl)cc(C)cc1Br	0	0	50	51*
OC1CCN(c2ccnc3c(-c4cccc5ccccc45)cnn23)CC1	-1	0	-2	-22
O=C(Nc1cccc(O)c1)c1ccc([N+](=O)[O-])cc1Cl	-1	0	-8	73*
Cc1nc(NCCO)c2c3c(sc2n1)CCC3	0	0	4	10
Cc1nc(C#N)c(N/N=C/C=C/c2ccccc2)o1	-2	0	10	-66
Cc1c(C(=O)Nc2cccc(F)c2)nnn1-c1ccccc1F	-2	0	-1	43*
CCCC[n+]1ccc(/C=C2\C=Cc3ccccc3N2CC)c2cc(C)ccc21	1	-1	72*	92*
CCOc1ccc(-c2cc(C(=O)Nc3cc(=O)n(C)c(=O)n3C)c3ccccc3n2)cc1	-2	0	-26	76*
COc1ccc(OCCOCCOc2ccccc2C=O)cc1	-1	0	-7	46*
O=C(C(=O)N1CCN(C(=O)c2ccco2)CC1)c1c(-c2ccccc2)cc2ccccn12	0	0	3	42*
Cc1cccc(OCC(=O)NCc2cccnc2)c1	2	0	-3	4
O=C(O)c1cccc(NC(=O)c2ccc(Oc3ccccc3)cc2)c1	-10	1	15	93*
CC(C)(C)C1CCc2c(sc(NC(=O)c3ccco3)c2C(=O)O)C1 (stereo unspecified)	-1	0	2	90*
O=C(NC(=S)Nc1ccc([N+](=O)[O-])cc1)c1ccc(F)cc1	-1	0	15	-8
COc1ccccc1OCc1nc2ccc(-c3cn[nH]c3)cc2c(=O)[nH]1	0	0	19	-4
SMILES	GPR151 ag	FBW7 act	MITF primary	TEAD-YAP inh
O=C(CN(C(=O)C(=O)Nc1ccc2c(c1)OCCO2)C1CC1)NC1CCCC1	-1	0	-14	0
Nc1nnnn1/N=C\c1ccc(-c2ccc([N+](=O)[O-])cc2Br)o1	2	0	-9	11
COCCSc1nc(-c2cccc(OC)c2)nc2c1c(=O)n(C)c(=O)n2C	1	0	-9	-14
Cc1ccc2c(c1)-c1c(cnn1CC(=O)Nc1ccc(C)c(F)c1)CO2	0	0	-10	-6
CCOc1ccc(C2NC(=O)NC(C)=C2C(=O)OCc2ccc3c(c2)OCO3)cc1 (stereo unspecified)	0	0	15	56*
CCOC(=O)C1=C(c2ccccc2)S/C(=C2/C(=S)C(C)(C)N(C(=O)CC(C)C)c3ccc(OCC)cc32)S1	1	0	3	1
O=[N+]([O-])/C(=C/c1ccc2c(c1)OCCO2)c1ccccc1	-1	0	9	65*
CC(=O)c1c(-c2ccccc2)[nH]c2ccccc12	4	0	5	46*
COc1ccc(-c2cc(C(=O)N3CCN(c4ccccc4OC)CC3)c3ccccc3n2)cc1	1	0	-12	41*
CC(C)[C@@H]1NC(=O)[C@@H]2C[C@H](NCc3ccc(Cl)cc3)CN2C1=O	0	0	2	0
CCCOc1ccc(C2NC(=O)NC(C)=C2C(=O)OCc2ccc3c(c2)OCO3)cc1 (stereo unspecified)	2	0	-11	55*
CNc1nc(Nc2ccc(OC)cc2)c2nccnc2n1	-1	2.9*	17	5
COc1ccc(-n2nc(C(=O)NCC(=O)NCCc3ccc(OC)c(OC)c3)c3ccccc3c2=O)cc1Cl	-1	0	8	38*
CN1CCN(c2ccc(-c3ccc(C(=O)NC4CC4)s3)cc2)CC1	-2	0	1	52*
CCn1cc(/C=C/C(=O)c2ccc(O)cc2)c(C)n1	0	0	7	86*
CCC1=[N+](CC(=O)c2ccccc2)CCn2cccc21	-1	2.5*	11	-4
Cc1cc(C)c(S(=O)(=O)Nc2ccc3c(c2)CCCN3C(=O)C(C)C)cc1C	1	2.0*	-7	2
COc1ccccc1NC(C)C(=O)N/N=C/c1cc(Br)cc(OC)c1O (stereo unspecified)	-1	0	23	7
Cc1cc(-c2ncn(-c3ccc(Nc4ncc5ccc(-c6cnn(C)c6)cc5n4)cc3)n2)ccn1	-3	1	27	88*
O=S(=O)(NCCc1ccsc1)c1ccc2c(c1)CCCC2	-1	0	-11	-7
Cc1cccc(NC(=O)C2C3C=CC4(O3)C2C(=O)N(C2CC2)C4C(=O)NC2CCCC(C)C2C)c1 (stereo unspecified)	0	0	10	2
Cn1nccc1Nc1ccc(N2CCC(C(=O)NC3CCN(Cc4ccccc4)CC3)CC2)nn1	0	0	5	4
Cc1ccc(CC(=O)NCc2ccc(F)cc2)cc1	0	1	8	39*
CN(C)c1ccc(CCNS(=O)(=O)c2ccc(Cl)s2)cc1	1	0	5	5
Cc1cccc(CNC(=O)CN(C)c2nnc(N3CCCC3=O)s2)c1	-1	0	-12	-10
SMILES	GPR151 ag	FBW7 act	MITF primary	TEAD-YAP inh
NS(=O)(=O)c1cccc(Nc2nccc(-c3ccccc3)n2)c1	-1	0	4	91*
CCC(C)n1c(SCC(=O)NCc2ccco2)nc2ccsc2c1=O (stereo unspecified)	0	0	-3	-8
CC[C@@]1(O)C(=O)OCc2c1cc1n(c2=O)Cc2cc3cc(O)ccc3nc2-1	-1	0	12	84*
CCC(=O)N1c2ccc(S(=O)(=O)N3CCN(c4ccccc4)CC3)cc2CC1C (stereo unspecified)	0	0	16	1
O=C1NC(=S)NC(=O)C1=Cc1cn(-c2ccccc2)nc1-c1cccs1	-1	0	75*	-11
COC(=O)c1c(NC(=O)/C=C/C(=O)O)sc(C)c1-c1cc(C)ccc1C	0	0	2	42*
O=c1c(O)c(-c2ccccc2)oc2cc(O)cc(O)c12	-1	0	-19	-21
CCCCc1ccc(-c2nc(Nc3cc(Sc4ccc(F)cc4)cc([N+](=O)[O-])c3)c3ccccc3n2)cc1	1	0	10	57*
Nc1nccc(-c2cnc3nc(C4COc5ccc(C(=O)NCCc6cccnc6)cc5C4)[nH]c3c2)n1 (stereo unspecified)	1	1	-6	-5
Cc1n[nH]c(=O)nc1N/N=C/c1ccc(O)cc1O	-6	-1	97*	42*
Cc1ccc(N2C(=O)NC(=O)/C(=C\c3ccco3)C2=O)cc1C	1	0	5	4
